# Laboratory results taken from PubChem BioAssay.
# Several values for one entry are separate records, joined by “and”; a condition that tells them apart may be missing. Equal values may be shown once. Activity calls are given as the source filed them.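 How the source made its calls, unless noted: active means compounds whose cell count with miR-34 switched on is under 0.7 times the count with it off; inactive means the rest.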
# Experiments:
# [1] = EMT-state selective cytotoxicity in co-culture – imaging, PC-3E GFP, TEM4-18 mCherry, primary screen (AID 1345086;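 active means compounds killing one labelled cell type while sparing the other, by normalised counts and ratio limits, not self-fluorescent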;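 on all read-outs here: cells exposed to compound for 72 h before imaging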;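 on red/green cell ratio (normalised): normalised mesenchymal count divided by normalised epithelial count so high means epithelial killing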); conditions: PC-3E GFP / TEM4-18 mCherry co-culture, imaging cell counts, at 1 µM; for red/green cell ratio (normalised): actives lie on both sides, counts scaled to control wells, 1 = unselective
# [2] = viability loss with induced miR-34 in A549 – imaging, A549 dox-inducible miR-34, nuclei and caspase counts, primary screen (AID 1347080); conditions: A549 miR-34 inducible, Hoechst nuclei count, 48 h
# [3] = MELAS cybrid and Rieske KO viability enhancers – cell-based, MELAS cybrids, Rieske KO mouse fibroblasts, CellTiter-Glo, primary screen (AID 1508586;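 active means mean z-score across replicates of 1.96 or higher in either the MELAS or the Rieske mutant cell line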;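 further: z relative to plate mean and SD of compound and empty wells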); conditions: low glucose
# [4] = measured here: epithelial PC-3E GFP cell survival
# [5] = measured here: mesenchymal TEM4-18 mCherry cell survival
# [6] = stronger effect = lower value, cell number ratio, induced over uninduced
# [7] = measured here: relative caspase fold change +Dox/-Dox
# [8] = measured here: total cells with miR-34 induction, stronger effect = lower value
# [9] = measured here: total cells without miR-34 induction
# [10] = MELAS cybrid survival, CellTiter-Glo 48 h, stronger effect = higher value
# [11] = Rieske KO mouse fibroblast survival, CellTiter-Glo 72 h
Compound,red/green cell ratio (normalised) [1],"normalised cell number [1, 4]","normalised cell number [1, 5]","fold change [2, 6]","fold change [2, 7]","cell count [2, 8]","cell count [2, 9]","z-score [3, 10]","z-score [3, 11]"
CC(=O)Nc1ccccc1,1.11 (inactive),1.06,1.18,0.942 (inactive) and 0.865 (inactive),0.456 and 3.01,7610 and 11100,8080 and 12800,-0.316 (inactive),-0.0672
CCC(Cc1c(I)cc(I)c(N)c1I)C(=O)O (stereo not drawn),1.11 (inactive),1.2,1.33,0.941 (inactive) and 0.781 (inactive),0.773 and 3.75,9300 and 9110,9880 and 11700,0.0916 (inactive),-0.459
O=C(COc1ccc(Cl)cc1)N1CCN(Cc2ccc3c(c2)OCO3)CC1,0.96 (inactive),0.94,0.9,0.875 (inactive),1.39,8260,9440,0.452 (inactive),0.138
CN1C(C)(C)CCCC1(C)C,0.96 (inactive),1.09,1.05,0.888 (inactive),1,9180,10300,-0.15 (inactive),1.08
CC(NCCC(c1ccccc1)c1ccccc1)c1ccccc1 (stereo not drawn),0.89 (inactive),0.97,0.86,0.975 (inactive),1.46,2830,2900,-0.775 (inactive),-0.331
CC1(C)S[C@@H]2[C@H](NC(=O)[C@H](N)c3ccccc3)C(=O)N2[C@H]1C(=O)O,0.91 (inactive),1.22,1.12,0.937 (inactive) and 0.929 (inactive) and 0.871 (inactive),0.845 and 0.857 and 1.14,8790 and 10800 and 9210,9380 and 11700 and 10600,0.56 (inactive) and 0.538 (inactive),-0.285 and -0.0992
O=C(O)c1ccccc1O,1.29 (inactive),0.92,1.19,0.935 (inactive) and 0.936 (inactive),0.622 and 2.5,8100 and 11600,8660 and 12400,-0.0591 (inactive),-0.159
CCOC(=O)c1ccc(N)cc1,1.23 (inactive),1.07,1.31,0.793 (inactive) and 0.945 (inactive) and 0.848 (inactive),1.13 and 0.443 and 0.967,7670 and 8350 and 9530,9660 and 8840 and 11200,-0.198 (inactive) and -0.244 (inactive),-0.136 and -0.658
Cc1cc(=O)[nH]c(=S)[nH]1,0.93 (inactive),0.99,0.92,0.999 (inactive) and 0.935 (inactive),0.275 and 0.458,8050 and 11700,8060 and 12500,0.105 (inactive),-0.199
Nc1nc2c(c(=O)[nH]1)N(C=O)C(CNc1ccc(C(=O)N[C@@H](CCC(=O)O)C(=O)O)cc1)CN2 (stereo partly drawn),1.45 (inactive),0.95,1.38,0.908 (inactive) and 0.841 (inactive),0.756 and 0.824,9140 and 10900,10100 and 12900,-0.42 (inactive),0.152
C=CCSCC1Nc2cc(Cl)c(S(N)(=O)=O)cc2S(=O)(=O)N1 (stereo not drawn),1.09 (inactive),1.09,1.19,0.925 (inactive) and 0.942 (inactive),0.973 and 1.58,8690 and 12000,9400 and 12700,-0.333 (inactive),-0.472
C/C=C/c1ccc(OC)cc1,1.24 (inactive),1.08,1.34,0.85 (inactive) and 0.895 (inactive),3 and 1.61,10200 and 9980,11900 and 11200,-0.525 (inactive),-1.37
Cc1c(C(N)=O)cc([N+](=O)[O-])cc1[N+](=O)[O-],0.99 (inactive),0.91,0.9,1.04 (inactive),1.27,8930,8590,-0.219 (inactive),-0.175
Nc1ccc(C(=O)NCC(=O)O)cc1,1.12 (inactive),1.03,1.15,0.905 (inactive) and 0.867 (inactive) and 0.907 (inactive),1.12 and 0.765 and 3.35,9600 and 8480 and 12000,10600 and 9780 and 13300,-0.372 (inactive) and 0.514 (inactive),-0.0832 and -0.331
CCN(CC)CCNC(=O)COc1ccc(OC)cc1,1.07 (inactive),1.11,1.18,0.859 (inactive) and 0.867 (inactive),1.24 and 3.74,9000 and 11100,10500 and 12800,0.396 (inactive),-0.0981
O=C(O)CCC(=O)Nc1ccc(S(=O)(=O)Nc2nccs2)cc1,1.01 (inactive),1.11,1.13,0.889 (inactive) and 0.92 (inactive),0.9 and 3.43,8630 and 11000,9720 and 12000,0.0389 (inactive),0.552
Cc1cc(=O)n(-c2ccccc2)n1C,1.02 (inactive),1.24,1.26,0.939 (inactive) and 0.859 (inactive) and 0.88 (inactive),0.938 and 0.796 and 1.12,8700 and 7960 and 10700,9270 and 12100,-0.258 (inactive) and 0.556 (inactive),-0.2 and -0.0597
